The values below come from PubChem BioAssay AID434970 (Sanford-Burnham Center for Chemical Genomics, 2010).

Hit rate of the full screen: of about 11,000 compounds, about 310 (2.8%) were called active. Cut-off read from the data, not from the text of the source: active = activity change below about -85%; inactive = the rest. The sample as a whole holds a higher share of actives than the screen did.

The subject of the experiment is intestinal alkaline phosphatase [Mus musculus]. Put plainly: activators of mouse IAP, confirmation, biochemical, luminescence, single concentration (AID 434970). Particulars: purified mouse IAP, CDP-Star luminescence, 30 min, at 10 µM; activation factor: measured here: IAP activation factor, stronger effect = higher value; activity change, negative = activation: stronger effect = lower value.
On to `CC(CN1CCN(C)CC1)OC(=O)c1ccc(Cl)cc1` (stereo not drawn), for which the activation factor was determined as 0.929 and the activity change, negative = activation was 7.05% (inactive).
Take `O=C(COC(=O)c1cccnc1SCC(=O)NCc1ccccc1)NCc1ccccc1`: the activation factor was determined as 0.985 and the activity change, negative = activation is 1.5% (inactive).
The like results for `O=C1CC(c2ccco2)Sc2nc3ccccc3n21` (stereo not drawn) were, in that order, 0.801 and 19.9% (inactive).
As to `[N-]=[N+]=CC(=O)CCCN1C(=O)c2ccccc2C1=O`, the activation factor stood at 1.09 and the activity change, negative = activation is -9.05% (inactive).
Turning to `O=C(Nc1cccc(-c2cccc(Cl)c2)c1)C1CCN(CC2CCOC2)CC1` (stereo not drawn), the activation factor was 2.32 and the activity change, negative = activation is -132% (active).
As to `CCC1(COC(=O)Nc2cccc(Cl)c2)COC1`, the activation factor was 1.16 and the activity change, negative = activation is -16.4% (inactive).
For the compound `CCOC(=O)c1ccc(NC(=O)Nc2ccc(F)cc2)cc1`, the activation factor was determined as 1.67 and the activity change, negative = activation was -66.6% (inactive).
On the same counts, the results for `CNC[C@H]1Oc2ccc(NC(=O)Nc3ccc(OC)cc3)cc2C(=O)N([C@@H](C)CO)C[C@H]1C` are 2.23 and -123% (active).
For the compound `O=C(Nc1cccc(C(F)(F)F)c1)Nc1ccc(N2CCCC2)c(S(=O)(=O)Nc2ccccc2Cl)c1`, the activation factor stood at 1.67 and the activity change, negative = activation was -66.9% (inactive).
On the same counts, the results for `CC1CCCC(C(=O)O)N1C(=O)CCS` (stereo not drawn) are 0.988 and 1.25% (inactive).
`OC[C@@H]1[C@@H](c2ccc(F)cc2)C(c2cccc(Cl)c2)=NN1c1ccccc1`: the activation factor came out at 1.96 and the activity change, negative = activation was -96.2% (inactive).
Take `CCC(NC(=S)NCc1ccc(F)cc1)c1ccc(C(C)C)cc1` (stereo not drawn): the activation factor came to 1.39 and the activity change, negative = activation was -38.5% (inactive).
For `N#C/C(=C/c1ccco1)C(N)=S`, the activation factor stood at 0.434 and the activity change, negative = activation is 56.5% (inactive).
On the same counts, the results for `CCN(CC)S(=O)(=O)c1cccc(-c2nnc(SCC(=O)c3cc(C)n(C)c3C)o2)c1` are 0.772 and 22.8% (inactive).
`N#Cc1c(-c2ccc(Cl)cc2)ccn2nc(CCC(=O)O)nc12`: the activation factor worked out at 1.15 and the activity change, negative = activation is -15.3% (inactive).
For the compound `Cc1ccc(-c2nnn(CC(=O)N3CCCc4ccccc43)n2)cc1`, the activation factor came to 1.06 and the activity change, negative = activation was -6.35% (inactive).
With `O=C1CN=C(Nc2ccccc2Cl)N1Cc1ccc2c(c1)OCO2`, the activation factor was found to be 1.07 and the activity change, negative = activation is -7.1% (inactive).
`Cc1cccc(Cn2cnc3c(NS(C)(=O)=O)c(C)c(C)cc32)c1`: the activation factor worked out at 1.13 and the activity change, negative = activation is -12.6% (inactive).
Consider `CCC(C)NCCOCCOc1ccc(F)cc1` (stereo not drawn), for which the activation factor turned out to be 1.03 and the activity change, negative = activation is -3.25% (inactive).
Turning to `COc1ccc(NC(=O)Nc2ccccc2)cc1S(=O)(=O)N1CCCCC1`, the activation factor was 2.87 and the activity change, negative = activation is -187% (active).
Regarding `Cc1ccc(OCCCC(=O)Nc2nncs2)cc1`, the activation factor came to 1 and the activity change, negative = activation was -0.3% (inactive).
On the same counts, the results for `CC(C)(C)c1ccc(NC(=O)NC2CCCc3ccccc32)cc1` (stereo not drawn) are 3.53 and -253% (active).
On the same counts, the results for `COc1ccc(CCNc2nc(-c3ccco3)cc(C(F)(F)F)n2)cc1OC` are 0.889 and 11.2% (inactive).
Turning to `CCOC(=O)CCc1c(C)c(C#N)c2nc3ccccc3n2c1-n1cnc2ccccc21`, the activation factor was determined as 1.02 and the activity change, negative = activation was -1.8% (inactive).
Consider `Clc1ccccc1CN(Cc1ccco1)Cc1nnnn1C1CCCC1`, for which the activation factor worked out at 1.07 and the activity change, negative = activation was -7.45% (inactive).
`COc1ccc(C2/C=C\CN(C(=O)c3ccccc3)CC(=O)N2Cc2cccc(F)c2)cc1` (stereo not drawn): the activation factor is 1.01 and the activity change, negative = activation is -1.35% (inactive).
Regarding `CCC(C)(C)NC(=O)C(c1ccccc1)N(C(=O)c1csnn1)C1CC1` (stereo not drawn), the activation factor turned out to be 0.99 and the activity change, negative = activation was 1% (inactive).
As for `Cc1ccc(NC(=O)CN(C)C(=O)CCCN2C(=O)c3ccccc3C2=O)cc1`, the activation factor was determined as 1.04 and the activity change, negative = activation was -3.95% (inactive).
As for `Cc1cc(C)cc(NC(=O)CCc2nc3ccccc3[nH]2)c1`, the activation factor was found to be 1.04 and the activity change, negative = activation was -3.9% (inactive).
The like results for `Cc1cc(NC(=O)c2ccc(C)s2)n(-c2ccccc2)n1` were, in that order, 1.01 and -0.8% (inactive).
Regarding `Cc1c(CN2CCC(C(=O)Nc3cccc(-c4cccc(Cl)c4)c3)CC2)cnn1C`, the activation factor worked out at 4.12 and the activity change, negative = activation was -312% (active).
Take `CC(=O)Nc1cccc(NC(=O)Nc2ccc(C(C)=O)cc2)c1`: the activation factor came out at 1.13 and the activity change, negative = activation is -13.4% (inactive).
For the compound `Nc1ccccc1NC(=O)c1ccccc1`, the activation factor is 1.09 and the activity change, negative = activation was -8.9% (inactive).
On to `CC(C)CCNC(=O)Nc1ccc2c(c1)N(C)C(=O)CS2`, for which the activation factor is 1.53 and the activity change, negative = activation is -52.8% (inactive).
With `CCc1ccc(NC(=O)NC2CCCCCCC2)cc1`, the activation factor was 3.13 and the activity change, negative = activation is -213% (active).
Regarding `COc1cccc(NC(=O)NCCCSC2CCCCC2)c1`, the activation factor was found to be 1.68 and the activity change, negative = activation was -67.6% (inactive).
For `O=C(Nc1ccc(Cl)cc1F)c1cc(S(=O)(=O)N2CCCCC2)ccc1F`, the activation factor is 1.11 and the activity change, negative = activation is -11.5% (inactive).
As to `O=C(NCC1CCN(Cc2cccc(Cl)c2)CC1)Nc1ccccc1Cl`, the activation factor was 2.17 and the activity change, negative = activation was -118% (active).
For `Cc1ccc2[nH]c(=O)c(C(c3nnnn3CC3CCCO3)N3CCCc4ccccc43)cc2c1` (stereo not drawn), the activation factor was 0.398 and the activity change, negative = activation is 60.2% (inactive).
For the compound `COCCN(C(=O)C(F)(F)F)C(C(=O)NC1CCCCC1)c1ccco1` (stereo not drawn), the activation factor amounted to 0.978 and the activity change, negative = activation is 2.15% (inactive).
Turning to `Cn1ncc(C#N)c1/N=C/N1CCOCC1`, the activation factor was 1.05 and the activity change, negative = activation is -4.75% (inactive).
The like results for `CCCCNc1nc2c(c(=O)n(C)c(=O)n2C)n1Cc1cccc(OC)c1` were, in that order, 1.04 and -4.2% (inactive).
On the same counts, the results for `O=C(Nc1ccccc1N1CCN(c2ccccc2)CC1)C12CC3CC(CC(C3)C1)C2` are 0.927 and 7.25% (inactive).
Take `CC(=O)c1ccc(NC(=O)CCn2c(=O)oc3ccccc32)cc1`: the activation factor turned out to be 1.03 and the activity change, negative = activation was -3.25% (inactive).
The like results for `CCCNC(=O)c1csc2c1CCCCC2` were, in that order, 0.955 and 4.55% (inactive).
Regarding `O=C(Nc1cccc(-c2cccc(F)c2)c1)C1CCN(C2CCC2)CC1`, the activation factor turned out to be 2.55 and the activity change, negative = activation is -155% (active).
Regarding `CCCc1cc(=O)oc2cc3occ(C)c3cc12`, the activation factor was found to be 0.917 and the activity change, negative = activation is 8.35% (inactive).
`O=C(Nc1ccc(Br)cc1)Nc1ccccc1F`: the activation factor was determined as 1.81 and the activity change, negative = activation was -81.1% (inactive).
With `O=c1oc2cc(OCc3ccc([N+](=O)[O-])cc3)ccc2c2c1CCCC2`, the activation factor was found to be 0.909 and the activity change, negative = activation was 9.15% (inactive).
In the case of `O=C(CCCOc1ccccc1)Nc1nncs1`, the activation factor stood at 1.02 and the activity change, negative = activation is -1.6% (inactive).
`O=C(Nc1ccc(Cl)c(Cl)c1)Nc1cc(C(=O)N2CCOCC2)ccc1N1CCCCC1`: the activation factor amounted to 2.67 and the activity change, negative = activation was -167% (active).
On to `CCc1nnc(NC(=O)C2CCCN2C(=O)Nc2ccccc2OC)s1` (stereo not drawn), for which the activation factor was found to be 1.12 and the activity change, negative = activation is -12.2% (inactive).
With `C=C(C)c1cccc(C(C)(C)NC(=O)Nc2ccc(C(N)=O)cc2)c1`, the activation factor amounted to 2.18 and the activity change, negative = activation was -118% (active).
As for `CC[C@]12c3[nH]c4ccc(OC)cc4c3CCN1C(=O)C(CC(=O)NCc1cccc(C(F)(F)F)c1)C[C@@H]2C(=O)N1CCN(C(=O)c2ccco2)CC1` (stereo partly drawn), the activation factor amounted to 0.989 and the activity change, negative = activation was 1.05% (inactive).
